Source: PubChem BioAssay (National Center for Advancing Translational Sciences (NCATS))
Most compounds without a hit are left out; they make up all but 11% or so of the library.
PNC inhibitor: inhibitors of perinucleolar compartment assembly; PC3M PTB-GFP, PNC prevalence imaging, 16 h; hits give low values; activity change (PNC), negative = inhibition, % at 10 µM; 140,000 tested, 3.1% active; AID 2417;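 active = readout at or below -70, meaning at least 70% loss of cells showing the perinucleolar compartment, a nuclear body marking cancer cells; inconclusive = readout between -30 and a set limit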;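 note: plate controls were DMSO wells for no effect and camptothecin positive control wells for full effect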
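Read-out is percentage of cells bearing a perinucleolar compartment, from automated 20x imaging of fixed, Hoechst-stained PC3M PTB-GFP cells. Cells were seeded 4 h, then exposed 16 h to compound (23 nl of library stock) in duplicate plates.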
ALDH1A1 block: ALDH1A1 (human) enzyme inhibition; P00352; Purified ALDH1A1, NADH fluorescence, propionaldehyde substrate; Potency, µM (doses to about 75.3 µM), for inactives: at the highest dose activity, negative = inhibition, hits mostly inhibitors; 220,000 tested, 7.3% active; AID 1030;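 note: potency is the fitted concentration of half-maximal effect; plate controls were no enzyme wells and a reference inhibitor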
HPGD block: inhibitors of human 15-hydroxyprostaglandin dehydrogenase (HPGD); 150,000 tested, 4.3% active; purified HPGD, NADH fluorescence kinetic, PGE2 substrate; Potency, µM, without a hit: top-dose activity change, negative = inhibition, actives largely listed as inhibitors; P15428; AID 894; note: potency is the fitted concentration of half-maximal effect
Target sequence (P15428 whole entry, looked up): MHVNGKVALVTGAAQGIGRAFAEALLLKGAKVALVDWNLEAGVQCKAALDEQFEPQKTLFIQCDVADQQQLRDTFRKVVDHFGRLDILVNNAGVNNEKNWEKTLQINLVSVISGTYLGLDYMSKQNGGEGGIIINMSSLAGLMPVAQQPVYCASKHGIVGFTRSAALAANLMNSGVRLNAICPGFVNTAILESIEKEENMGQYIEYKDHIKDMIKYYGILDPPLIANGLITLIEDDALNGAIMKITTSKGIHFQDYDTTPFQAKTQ
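NADH formation kinetics: reaction with 30 uM PGE2 and 1 mM NAD+ (final), 20 nM enzyme, Tris-HCl pH 8 with Tween 20, after 15 min compound preincubation at room temperature. Fluorescence change, last versus first of five reads.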
* hit, by the source's call; ? = inconclusive; . = not tested or not shown; ! = not confirmed by another sample; [ ] = dose if it differs, or a comment. Unless noted, calls come from the whole dose curve; as a rule, active = well fitted inhibition curve with a large enough effect (not every such curve was filed as active); inconclusive = small, poorly fitted or top-dose-only effect, or another doubt; inactive = no such curve, though single readings can be large or run the other way. Unless noted, % is set by controls: 0 for no effect and ±100 for the full control effect.

SMILES	PNC inhibitor	ALDH1A1 block	HPGD block
CCCCc1nc2c(c3c1C[C@H](C)OC3)CN(S(=O)(=O)c1ccc(C)cc1)CC2	.	-8%[13.5 µM]	-4%
N#CC(C#N)=C(Nc1ccc(F)cc1)SCc1cccc(F)c1	-21	5%	-6%
Oc1ccc(/C=N/n2c(-c3ccco3)csc2=Nc2cccnc2)c(O)c1	-7	-5%	-14%
CCN(C(=O)c1cc2ccccc2oc1=O)c1ccccc1	12	-8%	-15%
Cc1ccc(-c2nc(-c3ccccc3)no2)c(Cl)c1	19	8%	40µM*
Cc1ccc(CN(CC(=O)NC(C)(C)C)C(=O)CNC(=O)c2cccs2)cc1	.	9%	.
Cc1cc(O)c(C(C)C)cc1NC1=NS(=O)(=O)c2ccccc21	18	?	8%
COCCCNc1ncnc2c1cnn2-c1ccc(C)cc1C	?	-6%	7.9µM*
O=C(OCc1cncs1)c1cccs1	.	10%	.
CC(C)NS(=O)(=O)c1ccc(CCC(=O)N2CCCCC2)cc1	.	6%	.
CCCNC(=O)c1ccc(C2SCC(=O)N2CCc2ccccc2)cc1 (stereo not given)	31	-8%	13µM*
CCOC(=O)c1cnc(SCC(=O)N2CCOCC2)nc1N	.	-12%	.
O=C(Nc1ccccc1)N1CCCC(CNS(=O)(=O)Cc2ccccc2)C1 (stereo not given)	.	8%	.
Cc1ccc(CN2CCN(/N=C/c3cc([N+](=O)[O-])ccc3Cl)CC2)cc1	2	-1%	-6%
COc1ccc(OC)c(-n2nnnc2SCC(=O)Nc2ccc(C(=O)N3CCCCC3)cc2)c1	47	1.4µM*	0.35µM*
Nc1nc2c(nc(Br)n2C2OC(CO)C(O)C2O)c(=O)[nH]1 (stereo not given)	.	3%	-6%
O=C(Nc1ccc(Cl)cc1)N1CCCN(Cc2ccc(F)cc2)C1	-15	4%	25µM*
Cc1ccc(CNc2nc3c([nH]2)c(=O)n(C)c(=O)n3C)cc1	1	-11%	-10%
O=C(/C=C/c1ccc([N+](=O)[O-])cc1)NCc1ccco1	?	-7%	-11%
Nc1nc(SCC(=O)NCc2ccccc2)[nH]c(=O)c1NC(=O)c1ccccc1F	73	5%	-13%
Cc1cnc(NC(=O)CC2CCCC2)s1	.	-4%	.
Cn1c(O)c(C=NCC2CCNCC2)c(=O)n(C)c1=O	79	-10%	-8%
COC(=O)c1cc2ccccn2c2c(C(=O)OC)c(C(=O)OC)cc1-2	47	2%	-20%
COc1ccc(OCC(=O)Nc2nc3ccc(NC(C)=O)cc3s2)cc1	.	8%	.
O=C(CSc1cccc[n+]1[O-])c1cc2ccccc2o1	8	?	28µM*
SMILES	PNC inhibitor	ALDH1A1 block	HPGD block
CCOC(=O)/C(C#N)=C\c1cccnc1	.	6%	.
O=C(O)c1ccccc1SC1CC(=O)N(C2CCCCC2)C1=O (stereo not given)	40	0.63µM*	-8%
CCS(=O)(=O)N1CCC(C(=O)NCC2CCCO2)CC1 (stereo not given)	?	8%	-11%
CCOC(=O)c1cc(-c2nnc(SCC(=O)Nc3ccc(F)cc3)o2)c(C)nc1C	10	10µM*	14µM*
CC(C)(C)c1ccc(C(CC(=O)O)NC(=O)c2ccccc2F)cc1 (stereo not given)	.	11%	.
CCOc1cc(CNC2CCCC2)c(Cl)cc1OCC(=O)Nc1ccccc1	.	-7%	.
CC(=O)N1c2ccc(S(=O)(=O)CCC(=O)O)cc2CC1C (stereo not given)	-26	-7%	-2%
CC1=NN(c2ccccc2)C(=O)/C1=C/c1c(O)n(-c2ccc(F)c(Cl)c2)[nH]c1=O	-116*	14µM*	-28%
Nc1cc([N+](=O)[O-])ccc1O	14	-13%	-16%
CC(C)n1cc(C(=O)c2ccccc2O)cc(C#N)c1=O	.	-11%	.
COC(=O)Cc1cn(-c2ncc(C(F)(F)F)cc2Cl)c2ccccc12	5	?	?
N=C(N)SCc1nc(-c2ccc(Cl)cc2)no1	.	-13%[13.5 µM]	-9%
Cc1cc(S(=O)(=O)N2CCCC2)c(C)s1	?	7.9µM*	.
Cc1cc(NC(=O)CSc2nc(-c3cccs3)cc(C(F)(F)F)n2)no1	-97*	?	-12%
CC(=O)N/C(=C\c1ccc(C)cc1)C(=O)O	.	-12%	.
C/C(=N\OCC(=O)N/N=C/c1ccccc1)c1cccs1	2	11%	1%
CC(=O)C1=C(O)C(=O)N(c2ccc(C)cc2)C1c1ccc([N+](=O)[O-])cc1 (stereo not given)	.	-9%	.
CN1CCN(C(=O)c2ccc(COc3ccc(Cl)cc3Cl)cc2)CC1	?	12%	2.8µM*
COC(=O)c1cc(NC(=O)C2CC=CCC2C(=O)O)cc(C(=O)OC)c1 (stereo not given)	29	13µM*	-7%
O=C1C2CCCN2C(c2ccccc2)N1c1ccc(F)cc1 (stereo not given)	44	3%	-10%
COc1ccc(S(=O)(=O)NN=C2CCCCC2)cc1	1	0.63µM*	-10%
COc1ccc(OC)c(S(=O)(=O)N2CCC(C(=O)N3CCN(Cc4ccccc4)CC3)CC2)c1	-80*	?	-3%
Cc1cc(-c2csc(NC(=O)c3ccc(C#N)cc3)n2)c(C)n1Cc1ccccc1	?	5%	.
Cc1cc(C(=O)CSc2ncn[nH]2)c(C)n1-c1cccc(S(=O)(=O)N2CCOCC2)c1	-4	8%	-12%
COc1cccc(NC(=S)NC2CC(C)(C)NC(C)(C)C2)c1	-8	12%	-1%
SMILES	PNC inhibitor	ALDH1A1 block	HPGD block
Cc1cc(NC(=O)CSc2nnc(NC(=O)C3CC(=O)N(c4ccccc4)C3)s2)no1 (stereo not given)	25	-2%	-13%
O=C(O)c1ccccc1	.	-1%	-5%
O=C(CN1C(=O)COc2ccc(S(=O)(=O)N3CCCC3)cc21)NC1CCCCCCC1	18	9%	-4%
COc1cc(C(=O)NCC(=O)N/N=C(/C)c2cccs2)cc(OC)c1OC	29	11%	2%
Cc1cc2c(N=NC(=O)CCc3ccccc3)c(O)[nH]c2cc1Br	-28	7%	0%
Cc1ccc(/C=C2/Sc3ccccc3N(CC(=O)NCCCOC(C)C)C2=O)cc1	?	11%	-12%
COC(=O)c1cc(C#N)c(N2CC(C)OC(C)C2)nc1C (stereo not given)	.	-11%	.
Cn1cnnc1SCC(=O)OCN1C(=O)c2ccccc2C1=O	-17	0%	-7%
CCCN1C(=O)c2ccc(C(=O)NCc3ccco3)cc2C1=O	61	6.3µM*	-9%
COC(=O)c1c(NC(=O)CC2SC(N)=NC2=O)sc2c1CCC(C)C2 (stereo not given)	-28	13µM*	-2%
C/C=C/C(=O)Nc1cccc(C(F)(F)F)c1	22	13%	5%
CCOC(=O)c1c(C)c(-c2ccccc2)n(CC(=O)NCCCN(CC)CC)c1C	.	0%	.
CCN(CC)C(=O)C(=O)N/N=C/c1ccc(F)cc1	.	7%	.
O=C(O)Cc1csc(-c2cccc(F)c2)n1	.	2%	.
CCC(C)N1C(=O)S/C(=C/c2ccc(N3CCOCC3)cc2C)C1=O (stereo not given)	13	10µM*	-2%
